Screen size: about 300,000 compounds; about 37,000 (12%) were called active. This is one part of a sample in which actives are shown more often than they occur. A number with no mark means an inactive call. Rule as the data show it: active = max response mostly above about 13% (no sharp cut-off); inactive = mostly below about 14%.

This assay in a line: Cycloheximide Counterscreen for Small Molecule Inhibitors of Shiga Toxin. Also: read at 38.3 µM for the half of the compounds with a filed dose; 0% is about no effect. The note with it: cell reporter, cycloheximide protein synthesis inhibition counterscreen; active compounds read high. For orientation: Counterscreens check selectivity or assay interference.
Turning to `CCOc1ccc(Nc2nc(Cl)nc(N3CCN(c4ccc(OC)cc4)CC3)n2)cc1`, the max response was 1.38%. `COCC(=O)Nc1c(C(=O)N2CCCC2)oc2ccccc12`: the max response was 9.66%. Turning to `c1ccc(NCc2cccc3ccccc23)nc1`, the max response was 9.29%. Take `COc1ccc(CCNC(=O)c2cnc(Cl)c(Cl)c2)cc1`: the max response was 6.51%. Next, `O=C(COC(=O)Cn1cnc2ccccc21)Nc1cccc2c1C(=O)c1ccccc1C2=O`: -4.76%; `COc1ccc2c(c1)CCc1cn3ncc(C#N)c3nc1-2`: -3.03%. In the case of `CC(=O)c1cc(C#N)c(N2CC(C)OC(C)C2)nc1C` (stereo not drawn) it was -2.5%. For `CCn1c(CC(=O)Nc2ccccc2C)nnc1SCC(=O)NC1=NCCS1`, the max response was 7.82%. In the case of `COc1ccc(C(=O)N[C@H](C(=O)NCc2ccccc2)C(C)C)cc1`, the max response was 1.24%. Next, `COc1ccc(-c2cn3ccsc3n2)cc1`: 42.7% (active).

For the compound `COc1cc(C)cc(CN2CCC(Cc3ccccc3)CC2)c1O`, the max response is -8.91%.

For the compound `Cc1ccc(-n2c(SCC(=O)NCCC3=CCCCC3)nc3n[nH]c(C)c3c2=N)cc1Cl`, the max response is -7.25%. `O=C(c1cc2ccccc2o1)N1CCN(c2cccc(C(F)(F)F)c2)CC1`: the max response is -3.72%. In the case of `CCOC(=O)c1c(-c2ccccc2)oc2cc(Br)c(O)c(C=O)c12` it was 5.72%; in that of `COc1ccc(-n2nnnc2SCc2nc(N)nc(N3CCOCC3)n2)cc1`, -3.81%. Next, `COc1ccc2oc(=O)c(C(=O)N3CCCC3)cc2c1`: -2.74%; `O=C(Nc1ccccc1Cl)NC1(C(=O)N2CCOCC2)CCCCC1`: -1.76%; `COc1cccc(OCCOc2cccc(/C=N/n3cnnc3)c2)c1`: 42.6% (active).

With `COc1ccc(C(=O)CC(=O)c2ccc(C)cc2)c(O)c1`, the max response was 20% (active).

For the compound `Cc1nn(C(=O)c2ccoc2C)c(N)c1-c1ccccc1`, the max response is 53.9% (active). In the case of `CCOc1ccc(NC(=O)CCC(=O)NNC(=O)NC2CCCCC2)cc1` it was -3.92%; in that of `CCn1cc(C(=O)NCCC(=O)NCCO)c(=O)c2cc3c(cc21)OCO3`, -3.2%. Next, `Cc1ccc2sc(NNC(=O)c3ccc4c(c3)OCCO4)nc2c1C`: 5.17%. Next, `O=C(O)c1cccc2c1C(=O)N(C1CCCC1)C2`: -2.23%; `Cc1ccc(NC(=S)Nc2ccc(F)cc2)cc1`: 8.11% (active). For the compound `COc1cc(OC)cc(C(=O)NC2CCN(C(=O)N3c4ccccc4Sc4ccccc43)CC2)c1`, the max response was 9.65%. Next, `O=C(Nn1cnc2ccccc2c1=O)c1ccc(F)cc1Cl`: 22.9% (active). Next, `O=c1[nH]c(CN2CCOCC2)nc2cc(Cl)ccc12`: 13% (active); `CCn1cc(/C=C(\NC(=O)c2ccc(C)cc2)C(=O)NCCN2CCOCC2)c2ccccc21`: -1.13%; `COCC(=O)Nc1ccc(Br)cc1`: -0.947%. Next, `CCC1=C(OC(=O)N(CC)CC)N2C(=O)OC(=NCCc3c[nH]c4ccccc34)[C@]2(C)[C@H]2C1=CC[C@H]1C(=O)N(CC)C(=O)[C@H]12`: -4.31%. Consider `C=CCNC(=O)c1ccccc1SCc1c(C)noc1C`, for which the max response was -1.93%. For `Cc1cc(NC(=O)CSc2nc(=O)cc(N)n2-c2ccc(F)cc2)no1`, the max response was -1.93%. In the case of `O=C(COc1ccccc1Cl)N1CCCCCCC1` it was 4.62%; in that of `O=C(CN1CCOC1=O)N1CCCC(Nc2ccc(F)c(F)c2)C1` (stereo not drawn), 23.5% (active). With `O=C(NCC(=O)N1CCN(c2ncc(C(F)(F)F)cc2Cl)CC1)c1ccc(Br)o1`, the max response was -1.14%.

With `Nc1cccc2c1C(=O)N(Cc1nnc(-c3ccccc3Br)o1)C2=O`, the max response is 12.5%. Next, `O=C(Oc1c(-c2ccco2)oc2ccccc2c1=O)c1cccnc1`: 12.7% (active); `Cc1ccc(C(=O)NC(=S)Nc2ccc(N3CCOCC3)cc2)cc1`: 13.6%.

Take `CCCNC(=O)N1CCC(c2ccc3c(c2)OCO3)CC1`: the max response is -1.8%. Next, `Cc1cccc(C(=O)N2CCC(c3nc4ccccc4s3)CC2)c1`: -3.16%; `COc1ccc(CCc2nc(-c3cccs3)no2)cc1`: 67.2% (active); `CCN(CC)S(=O)(=O)c1ccc(N(C)CCc2ccc(OC)c(OC)c2)nc1`: -1.93%. Next, `O=C(CSc1nc2ncccc2[nH]1)Nc1ccc2c(c1)OCCO2`: 25.8% (active); `CC1(C)CC(=O)C2=C(C1)Nc1cc(C(=O)c3ccccc3)ccc1NC2c1ccccn1` (stereo not drawn): 5.93%; `COc1ccc(-c2noc(CSc3ccc(C)cc3)n2)cc1`: 10.3%.

`CC(=O)c1ccc(N2CCN(C(=O)CCc3ccccc3)CC2)cc1`: the max response was 3.1%. For `COc1ccc(/C=C(\C#N)C(=O)ONC2=NCCCCC2)cc1`, the max response was 9.41%. Next, `O=C1CCCCC1C(=O)c1ccccc1` (stereo not drawn): 12.6%. Next, `CNC(=S)NNC(=O)c1sccc1OCc1ccccc1`: -0.196%; `C=CCOc1ccc(/C=C2\SC(=S)N(CCC(=O)O)C2=O)cc1`: -2.97%. In the case of `CCc1cc(C(N)=O)c(NC(=O)c2ccc(OC)cc2)s1` it was 19.3% (active).

As to `O=C(CSc1ccc(-c2ccc(Br)cc2)nn1)NCC1CCCO1` (stereo not drawn), the max response was -3.31%.

For the compound `COc1ccccc1Nc1nc(N)nc(CN(C)C2CCCCC2)n1`, the max response is -1.19%. Next, `COc1cc(CN2CCC(n3nccc3NC(=O)CCCc3ccccc3)CC2)ccc1O`: -1.56%; `O=C(CN1C(=O)S/C(=C\c2ccccc2Cl)C1=O)NC1C=CS(=O)(=O)C1` (stereo not drawn): 1%. Next, `O=C(Cc1ccccc1)Nc1ccc(C(=O)Nc2ccccc2C(=O)O)cc1`: -2.41%; `CCN(CC)S(=O)(=O)c1ccc(N2CC(C(=O)NCc3cccnc3)CC2=O)cc1` (stereo not drawn): -8.09%; `COc1ccc2[nH]c(=O)c(-c3noc(-c4ccc(F)cc4)n3)cc2c1`: 41% (active). In the case of `O=C1c2ccccc2C(=O)N1CCC(c1ccccc1)c1ccco1` (stereo not drawn) it was 24.4% (active); in that of `Cc1csc(NC(=O)CSc2nc(=O)cc(N)n2-c2ccc(F)cc2)n1`, 16.3%. In the case of `CCn1cc(C(=O)N2CC(C)CC(C)C2)c(=O)c2cc(S(=O)(=O)N3CCCC3)ccc21` (stereo not drawn), the max response was -2.89%. In the case of `CCCCNC(=O)C1CCC(=O)N1CCc1ccccc1` (stereo not drawn) it was -3.51%; in that of `COc1ccc(OC)c(S(=O)(=O)n2c([N+](=O)[O-])cnc2C)c1`, 1.29%. In the case of `CCCCCc1ccc(-c2ccc(C(=O)O)cc2)nc1` it was 79.8% (active); in that of `O=C(Cc1nn[nH]n1)NCCC1=CCCCC1`, -1.06%. In the case of `CCOc1ccc(OCC)c(NC(=O)CSc2nnc(Cn3cnc4ccccc43)n2C)c1` it was -0.798%; in that of `NC(=O)c1ccccc1N=Cc1ccc2ccccc2c1`, 38.3% (active).

Regarding `COc1ccc([N+](=O)[O-])cc1C1NN=C(c2cccc3ccccc23)S1` (stereo not drawn), the max response is -2.19%. Next, `COc1ccc(Cn2c(=S)[nH]c3cc(C(=O)NCCCN4CCOCC4)ccc3c2=O)cc1`: -1.29%; `CCNCc1cc2cc(C)ccc2[nH]c1=O`: 4.83%. `COc1ccc(CN2CC(C(=O)NCCc3ccc(Cl)cc3)CC2=O)cc1` (stereo not drawn): the max response was -3.25%. Next, `CC(NS(=O)(=O)c1ccc(Br)cc1)C(=O)NCC1CCCO1` (stereo not drawn): -1.6%; `O=C(/C=C/c1cn(-c2ccccc2)nc1-c1ccc2c(c1)OCCO2)NCCCN1CCOCC1`: 13.7%; `COc1nnc(-c2ccc(C)c(S(=O)(=O)N(C)C)c2)c2ccccc12`: 0.699%. Next, `CC1CCCN(C(=O)c2ccc3c(c2)C(=O)N(CCC2=CCCCC2)C3=O)C1` (stereo not drawn): 2.05%; `COc1ccc(N2CCN(C(=O)CCc3nc(-c4ccc(C)cc4)no3)CC2)cc1`: -3.69%. Next, `COC(=O)[C@H](Cc1ccccc1)NC(=O)[C@@H]1C[C@H]1[C@@H](NC(=O)OCc1ccccc1)c1ccccc1`: -3.05%; `O=C(NCc1csc(-c2cccs2)n1)C1CC1`: 49.8% (active). On to `Cn1ncc(N2CCN(S(=O)(=O)c3ccc(Br)cc3)CC2)c(Cl)c1=O`, for which the max response was -6.65%. Next, `CN1C(CC(=O)Nc2ccc(Br)cc2)c2ccccc2CC1(C)C` (stereo not drawn): 7.55%; `CN(C)CCn1c(=S)[nH]c2ccc(Cl)cc2c1=O`: -5.79%.

With `O=C(Nc1ccc2c(c1)OCCO2)C(c1ccc(F)cc1)N1CCCCC1` (stereo not drawn), the max response was -0.355%.

As to `COC(=O)c1c(NC(=O)c2ccccc2F)sc2c1C(C(=O)OC)CC2` (stereo not drawn), the max response is 7.34%. In the case of `COc1ccc(CNC(=O)c2ccc3oc(C(C)C)nc3c2)cc1` it was 43.8% (active); in that of `NC(=O)C1CCN(C(=O)COc2ccc3c4c(c(=O)oc3c2)CCC4)CC1`, -1.44%; in that of `CC(NC(=S)NC1CCCCC1)C(c1ccccc1)N1CCOCC1` (stereo not drawn), 0.505%.

For the compound `CCOC(=O)c1ccc(COC(=O)c2cc(=O)[nH]c3ccccc23)o1`, the max response was -2.02%. On to `Cc1cccc(NC(=O)c2ccccc2NC(=O)C(C)(C)C)n1`, for which the max response is -4.22%. In the case of `CC(C)(C)NC(=O)c1cccc(NC(=O)Cc2ccc(Br)cc2)c1` it was -3.99%; in that of `O=C(O)c1cccc(NC(=S)N/N=C/c2c[nH]c3ccccc23)c1`, 19.9%; in that of `COc1ccc(NC(=O)c2cc3nc(-c4ccccc4)cc(C)n3n2)cc1OC`, -3.85%. Next, `CNC(=O)c1sc(Nc2ccc(OCc3ccccc3)cc2)nc1C`: 10.4%.

The values are drawn from PubChem BioAssay AID2314 (National Center for Advancing Translational Sciences (NCATS), 2010).
